Test results from PubChem BioAssay (NCI).
About 83,000 compounds went through this panel and 20% of them were active in at least one assay; those are over-represented in the sample as a whole.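 Activity criterion: percent growth below 10, measured after cells in 96-well plates were exposed to a single compound concentration for 48 hours.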 A number with no mark means an inactive call. The source made the active and inactive calls.

test system: TK-10 renal; experiment: NCI-60 one-dose screen, 48 h (100 = growth as untreated, 0 = no growth, -100 = all killed); settings: 10 µM unless noted

| SMILES | growth |
| --- | --- |
| CCCCNC(=O)NS(=O)(=O)c1ccc(N2N=C(c3ccc(C)cc3C)CC2c2ccc(N(C)C)cc2)cc1 (configuration not stated) | 83% |
| O=C1Nc2ccccc2SC1c1ccccc1Cl (configuration not stated) | 88.7% |
| O=C(Nc1ccc(N2CCCCC2)c(Cl)c1)c1ccc(Br)o1 | 102% |
| Nc1ccc(CCCCc2ccccc2)c(Cl)c1 | 88.7% |
| C[C@@H]1CC[C@@H]2[C@@H]1[C@H](OC(=O)c1ccc3ccccc3c1)[C@]1(C3CCCCC3)C[C@@H](OC(=O)CO)[C@@]2(C)O1 | 79.2% |
| COc1ccc(C(=O)/C=C/c2cc3c(c(OC)c2)OCC(=O)N3)cc1 | 116% |
| CO[C@H]1/C=C/O[C@@]2(C)Oc3c(C)c(O)c4c(c3C2=O)C(=O)C(/C=N/N(c2ccccc2)c2ccccc2)=C(NC(=O)/C(C)=C\C=C\[C@H](C)[C@H](O)[C@@H](C)[C@@H](O)[C@@H](C)[C@H](OC(C)=O)[C@@H]1C)C4=O | -1.72% (active) |
| COc1cc(NC(=O)c2cccc(-c3cc(=O)c4c(O)c(OC)c(OC)cc4o3)c2)cc(OC)c1OC | 74.8% |
| NC(N)=N/N=C/CO | 98.7% |
| CCCCCCCSc1ccc(C(=O)O)cc1 | 105% |
| COc1cc2oc(-c3cccc(C(=O)Nc4ccc(C)cc4)c3)cc(=O)c2c(OC)c1OC | 53.3% |
| Fc1ccc(Nc2nc3nonc3nc2Nc2ccc(F)cc2)cc1 | -4.95% (active) |
| C[C@@H]1C(=O)N(C[C@H](Cc2ccccc2)N(Cc2ccccc2)Cc2ccccc2)[C@]1(Cc1ccccc1)C(=O)OC(C)(C)C | 50.5% |
| Cc1ccc(-n2nnc(C3=NCCc4c3[nH]c3ccc(Cl)cc43)c2C)cc1 | 78.9% |
| COc1ccc(OC)c(/C=C2\COc3ccc(O)c(O)c3C2=O)c1 | 41.5% |
| CCOc1ccc2nc(-c3cccc(OCC(=O)NC(C)C)c3)nc(Nc3ccc(-c4cn[nH]c4)cc3)c2c1 | 47.4% |
| CN(C)c1ccc(C#Cc2c(F)cccc2Cl)cc1 | 96.8% |
| Clc1ccc2[nH]c3c(NCCCN4CCOCC4)ncnc3c2c1 | 78.3% |
| Cc1nc(C)c(-c2nn3c(-c4cccc(F)c4)nnc3s2)s1 | 77.6% |

| SMILES | growth |
| --- | --- |
| CC1(C)N=C(N)N=C(N)N1c1ccc(Cl)c(Cl)c1 | 48.5% |
| CCOc1cccnc1/C=N/NC(N)=S | 66% |
| COc1cc2oc(-c3cccc(C(=O)Nc4ccc(C#N)cc4)c3)cc(=O)c2c(O)c1OC | 50.5% |
| O=C1NCC(=O)N(Cc2ccco2)[C@H]1Cc1ccccc1 | 85.5% |
| O=C(Nc1ccccn1)[C@H](O)[C@@H](O)C(=O)N1CCOCC1 | 96.2% |
| CCOC(=O)Cc1csc2nc(-c3ccccc3)nn12 | 126% |
| CN(C)c1ccc(/C=C/c2c(F)cccc2F)cc1 | 109% |
| CCOc1cc(C2C(Cl)C(=O)N2n2cnnc2)ccc1O (configuration not stated) | 99.1% |
| Nc1ccn(C2OC(F)(CO)C(O)C2F)c(=O)n1 (configuration not stated) | 75.8% |
| CC(=O)C(C(C)=O)c1nc2sc3cc(Cl)ccc3n2c(=N)c1C#N | 117% |
| O=C(CC1Sc2ccccc2NC1=O)NNc1ccc(F)cc1 (configuration not stated) | 121% |
| CN(C)c1ccc2cc(-c3ccc(Cl)c(Cl)c3)c(N)nc2c1 | 27.9% |
| Nc1c(C(=O)Nc2ccccc2)sc2nc3c(cc12)CCCCCC3 | 36.3% |
| O=C(Nc1cccc2[nH]c(C(F)(F)F)nc12)c1cc(Cl)ccc1Cl | 4.93% (active) |
| NC(=S)N/N=C/C(=O)O | 111% |
| COc1cc(/C=C2\C=C(c3ccccc3)N(CCc3ccccc3)C2=O)cc(OC)c1OC | 81.9% |
| C(=C\c1nc2ccccc2[nH]1)/c1nc2ccccc2[nH]1 | 143% |
| C=C(Cl)COC(=O)C(C)(C)O | 89.5% |
